In the library only some 5.2% were active in any assay of this set; here they are far more common.
APOBEC3G inh = APOBEC3G DNA deaminase inhibitors, primary screen, biochemical, fluorescence, single-stranded DNA substrate, uHTS | DNA dC->dU-editing enzyme APOBEC-3G (Homo sapiens), Q9HC16 | recombinant A3G, ssDNA deamination FAM/TAMRA fluorescence | inhibition, % at 20 µM | actives 0.28% (n = 330,000) | AID 493012, 2011;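 active = inhibition of at least 40% at 20 µM, with no more than 30% in the related APOBEC3A deaminase screen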;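 also: plate controls were DMSO wells with A3G for no effect and wells lacking A3G enzyme for full effect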
Target sequence (Q9HC16 whole entry, looked up): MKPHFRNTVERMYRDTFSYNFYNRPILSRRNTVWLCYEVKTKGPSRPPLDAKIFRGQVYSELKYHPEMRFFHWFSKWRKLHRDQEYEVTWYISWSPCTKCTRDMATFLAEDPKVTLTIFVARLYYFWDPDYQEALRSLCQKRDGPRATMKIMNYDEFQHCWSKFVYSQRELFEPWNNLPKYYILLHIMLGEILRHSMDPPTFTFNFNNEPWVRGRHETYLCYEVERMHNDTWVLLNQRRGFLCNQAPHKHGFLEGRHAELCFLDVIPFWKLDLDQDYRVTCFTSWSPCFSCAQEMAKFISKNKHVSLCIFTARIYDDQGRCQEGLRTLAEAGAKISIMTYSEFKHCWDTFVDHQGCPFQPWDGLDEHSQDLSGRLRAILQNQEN
CendR NRP1 mod = modulators of CendR peptide binding to NRP-1, primary screen, biochemical, fluorescence polarization, uHTS; FAM-RPARPAR peptide binding to NRP-1; inhibition, % at 25 µM; actives 0.85% (n = 360,000);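 active = inhibition or corrected inhibition above about 18%, plus a signal ratio from 0.5 to 1.5, limit read from the data, passing the limit was not always enough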
Yeast superoxide = reduction of superoxide in aged yeast, primary screen, HTS | S. cerevisiae aged cells, superoxide DHE fluorescence; active compounds read low | superoxide response (% of plate mean), % at 10 µM | actives 0.18% (n = 330,000);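 active = superoxide response under a set limit, about three screen SD below normal, cut at about 65% in these data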;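 also: yeast aged for seven days with compound at 30 °C before DHE staining; 100% = average MFI of all compound-treated wells on the plate with controls excluded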
M18AAP inhibitor = PfM18AAP inhibitors, malaria aminopeptidase, primary screen, biochemical, QFRET, recombinant enzyme; M18 aspartyl aminopeptidase (Plasmodium falciparum 3D7); H-Glu-NHMec fluorogenic cleavage; inhibition, % at 7.35 µM; actives 1.2% (n = 290,000); AID 1822, 2009;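 active = inhibition above the campaign mean inhibition over all tested compounds plus 3 SD, cut at about 28% in these data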;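 also: 0% = plate median of test compound wells and 100% = 2 mM ZnCl2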
ALR H2O2 inh = inhibitors of human ALR sulfhydryl oxidase, primary screen, biochemical, H2O2 detection, HRP-luminol luminescence, single point. FAD-linked sulfhydryl oxidase ALR (Homo sapiens), P55789. AID 485317, 2010. actives 3.8% (n = 290,000). purified ALR, DTT oxidation. inhibition, % (no concentration beside the values);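 active = mean replicate inhibition above about 79%, with every replicate also reaching it, limit read from the data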
A3A deaminase = APOBEC3A ssDNA deaminase inhibitors, primary screen, selectivity assay for APOBEC3G inhibitor project, biochemical, FAM/TAMRA oligo cleavage fluorescence | inhibition, % at 20 µM | DNA dC->dU-editing enzyme APOBEC-3A (Homo sapiens), P31941 | actives 0.41% (n = 330,000) | recombinant A3A, FAM/TAMRA ssDNA deamination fluorescence;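 active = at least 40% inhibition at 20 µM here, with at most 30% in a related deaminase screen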;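 also: plate controls were A3A with DMSO for no effect and wells lacking A3A enzyme for full effect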
Target sequence (P31941 whole entry, looked up): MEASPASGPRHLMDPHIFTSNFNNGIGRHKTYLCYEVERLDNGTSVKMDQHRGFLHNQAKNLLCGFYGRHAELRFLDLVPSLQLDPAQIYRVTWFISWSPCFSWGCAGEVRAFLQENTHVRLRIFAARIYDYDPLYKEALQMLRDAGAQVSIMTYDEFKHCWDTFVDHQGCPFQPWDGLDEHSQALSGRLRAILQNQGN
* marks the source's active call; other numbers are inactive results; ? = inconclusive; nt = no result shown.

SMILES | APOBEC3G inh | CendR NRP1 mod | Yeast superoxide | M18AAP inhibitor | ALR H2O2 inh | A3A deaminase
Cc1cccc(S(=O)(=O)N2C[C@@H](O)COC[C@@H]3O[C@H](CC(=O)NCCCN4CCOCC4)CC[C@H]32)c1 | nt | 3 | nt | nt | nt | nt
CC(=O)c1cc(-c2ccccc2)n(CC(=O)Nc2ccc(C)c(C)c2)c1C | -7 | -8 | 99 | 5 | -2 | -1
Cn1ccnc1Sc1nc2ccccc2nc1NS(=O)(=O)c1ccccc1 | -15 | -6 | 111 | 29* | 6 | -12
O=C(Nc1ccc2c(c1)OCO2)c1c[nH]c(=O)n(-c2ccc(F)cc2)c1=O | 7 | 20* | 108 | 1 | -33 | 9
O=C(/C=C/c1ccccc1)NC(=S)Nc1ccc(N2CCOCC2)cc1 | -1 | 8 | 90 | 3 | -11 | -2
CSc1cc(C)n(-c2ccc(Cl)cc2)c(=S)c1C(C)=O | -2 | 8 | 80 | 7 | nt | 0
Cc1ccc(CSc2nn3c(=O)c(C)nnc3s2)cc1 | -1 | -10 | 113 | 1 | -9 | -1
CC(=O)Nc1ccc(S(=O)(=O)Nc2nc3ccccc3nc2Nc2ccc3ccccc3c2)cc1 | -10 | -64 | 92 | -1 | ? | -3
CCN(CC)c1nc2n(c(=S)n1)CCS2 | -4 | 3 | 101 | -1 | 5 | 0
NC(=O)c1ccc(NC(=O)C2CC(=O)N(c3ccc4c(c3)OCCO4)C2)cc1 (stereo not given) | -5 | 3 | 95 | nt | -4 | 18
CCN1C(=S)SC(=O)C1=C1C=C(C)N(Cc2ccco2)C(C)=C1 | -2 | -77 | 98 | 0 | 99* | 1
COC(=O)/C(=C/c1c[nH]c2ccccc12)NC(C)=O | -1 | 7 | 84 | 0 | 30 | 0
Cc1nnc2sc(SCC(=O)Nc3ccc(Cl)cc3)nn2c1=O | -2 | 1 | 102 | 10 | 93* | 0
C=CCn1c(N)cc(=O)nc1SC(C)C(=O)Nc1cccc2ccccc12 (stereo not given) | -3 | 22* | 95 | 10 | -4 | -3
CCOc1cccc2cc(-c3cn4cc(C)ccc4n3)c(=O)oc12 | -9 | 3 | 109 | -9 | 5 | 1
COc1ccccc1NS(=O)(=O)c1cc(NC(=O)C(C)(C)C)ccc1N1CCOCC1 | -5 | -2 | 100 | nt | -1 | -2
Cc1ccc(S(=O)(=O)Nc2c(O)ccc3ccccc23)cc1 | 5 | -38 | 112 | nt | 88* | 0
CN(C)S(=O)(=O)c1cccc(NC(=O)CSc2ncnc3ccccc23)c1 | -3 | -9 | 90 | 5 | 99* | 8
Cc1ccc(NCCc2ccc(C)nc2)cc1 | -3 | 20* | 88 | 1 | 49 | -5
COC(=O)c1ccc2[nH]c(C(C)(C)O)c(C)c2c1 | -9 | 17 | 104 | 1 | 5 | -4
CCOc1ccc(-n2c(Cc3cc(=O)[nH]c(=O)[nH]3)nnc2SC(C)C)cc1 | -6 | 38* | 90 | 1 | 1 | -2
CC(=O)n1c2ccccc2c2c1c1ccccc1n2C | -4 | 38* | 92 | -4 | nt | 0
COc1ccc(NC2CCCN(C(=O)CCC(=O)c3ccc(F)cc3)C2)cc1 (stereo not given) | -6 | 6 | 102 | 10 | 99* | -7
O=C(c1ccccc1F)N1CCN(c2ccccc2)CC1 | 0 | -1 | 91 | 1 | 51 | 3
OCCCNc1nc(-c2ccc(Cl)cc2)nc2ccccc12 | -11 | 10 | 102 | -2 | 98* | -5
SMILES | APOBEC3G inh | CendR NRP1 mod | Yeast superoxide | M18AAP inhibitor | ALR H2O2 inh | A3A deaminase
CC(O)(c1cccnc1)c1nc(/C=C/c2ccccc2)cs1 (stereo not given) | nt | 26* | nt | nt | nt | nt
CCOc1cc(/C=N/N=C(/N)c2nonc2N)cc(Br)c1OCc1ccc(Cl)cc1 | -3 | 1 | 98 | -9 | -4 | -1
O=C(O)CS(=O)CC(=O)Nc1cccc(C(F)(F)F)c1 (stereo not given) | 3 | -10 | 95 | 6 | 99* | 4
CCCCc1ccc(CC(=O)O)cc1 | 8 | -3 | 87 | -3 | -12 | -1
COC(=O)c1c(C)c(OC(=O)c2c(C)cc(O)c(C=O)c2O)cc(C)c1O | -10 | 0 | 107 | nt | -5 | -5
Cc1ccccc1NC(=O)Nc1cnccn1 | -3 | -13 | 92 | -6 | -9 | 1
Cc1ccc(C(c2sc3ncnn3c2O)N2CC(C)CC(C)C2)cc1 (stereo not given) | -5 | 7 | 81 | 30* | -5 | -3
O=C(CNc1cc([N+](=O)[O-])ccc1NCCO)Nc1cccc(S(=O)(=O)N2CCCCC2)c1 | -5 | 2 | 82 | nt | 97* | -3
COc1cc(C(=O)NNC(=O)CCOc2ccccc2)cc(OC)c1OC | -1 | -2 | 96 | nt | -1 | 0
COc1ccc(NC2CCCCC2NS(=O)(=O)c2ccc(C)cc2)cc1 (stereo not given) | -5 | -5 | 92 | 7 | 87* | -5
COc1ccccc1CN1CCNC(=O)C1CC(=O)NC1CCCCCC1 (stereo not given) | 1 | 26* | 89 | 7 | 8 | 3
COc1ccc(C(=O)NCCn2cc(SCC(=O)Nc3nnc(C)s3)c3ccccc32)cc1 | -4 | 24* | 92 | 4 | -6 | 1
O=C(N1CCOCC1)N1CCN(Cc2ccccc2)CC1 | -5 | -3 | 95 | -2 | -11 | 0
O=c1cc(-c2ccc(O)cc2)oc2c(C3OCC(O)C(O)C3O)c(O)c(C3OC(CO)C(O)C(O)C3O)c(O)c12 (stereo not given) | -4 | 10 | 96 | nt | 20 | -2
CCC(=O)Nc1cccc(C2=NOC3(C2)C[C@H](C(N)=O)N(C(=O)Cc2ccc([N+](=O)[O-])cc2)C3)c1 (stereo not given in full) | -1 | 13 | 111 | nt | -6 | 1
O=C(NCCCN1CCOCC1)c1ccc2c(c1)N(Cc1ccccc1)CCS2 | 1 | -9 | 101 | -5 | 99* | 4
CCCN(CCC)CCCNC(=O)CS(=O)Cc1nc(-c2ccc(OC)c(OC)c2)oc1C (stereo not given) | 2 | -3 | 89 | -5 | 100* | 12
O=Cc1ccc(O)cc1O | -8 | 4 | 108 | 8 | -18 | -4
O=C(CCl)Nc1cccc(S(=O)(=O)N2CCCCCC2)c1 | 1 | 5 | 97 | 4 | 4 | 1
COC(=O)CSc1nc(N)c2c3c(sc2n1)CCCC3 | -8 | -6 | 84 | 28* | -5 | -4
COC(=O)CCCC1=CC2=CC(=O)C(C)(OC(=O)c3cnc4ccccc4n3)C(=O)C2=CO1 (stereo not given) | -13 | nt | 86 | nt | -12 | 3
Cc1ccc2cccc(Oc3nnnn3-c3ccccc3)c2n1 | -3 | 6 | 99 | 1 | nt | 2
O=C1CN(C(=O)COC(=O)c2ccc(Cl)c(S(=O)(=O)N3CCCCC3)c2)c2ccccc2N1 | -2 | -1 | 92 | nt | nt | 1
CCCCC1(C)OC(=O)C(=Cc2ccc(N(CC)CC)cc2)C(=O)O1 (stereo not given) | -3 | -323 | 86 | -6 | 97* | 3

Screens (PubChem BioAssay)
